From PubChem
Most compounds without a hit are left out; they make up all but 21% or so of the library.
Pf growth 96h = inhibits malaria parasite growth, 96 h; AID 504834; 6.9% of 320,000 active; Potency, µM (highest dose often 28.7 µM), for inactives: at the highest dose activity change, negative = inhibition, actives largely listed as inhibitors; P. falciparum luciferase reporter growth, 96 h; also: potency is read from the fitted curve at half-maximal effect; % is scaled to controls: 0 for no effect and ±100 for the full control effect
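Two-generation exposure (96 h) targets delayed-death phenotype. Reporter parasites carrying integrated firefly luciferase, in red cells at 2% hematocrit and 0.05% parasitemia final, kept at 37 C, 5% CO2; luminescence loss indicates inhibition.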
Cycloheximide cs = counter-screen for Shiga toxin inhibitors: cycloheximide protein synthesis inhibition. cell reporter, cycloheximide protein synthesis inhibition counterscreen. max response, %. 12% of 300,000 active. AID 2314; in the data active = max response mostly above about 13%, no sharp cut-off; inactive = mostly below about 14%; also: read at 38.3 µM for the half of the compounds with a filed dose; 0% is about no effect
HCV inhibitor = blocks hepatitis C virus; Huh7.5.1 HCVcc-Cre infection, luciferase reporter, 44 h; Potency, µM (doses to about 41.8 µM), for inactives: at the top dose activity change, negative = inhibition, hits mostly inhibitors; 3.4% of 340,000 active; also: potency is read from the fitted curve at half-maximal effect; % is scaled to controls: 0 for no effect and ±100 for the full control effect
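Reporter virus HCVcc-Cre (~0.5 moi) infects cells exposed to compound; seeding density 1,000 cells/well with 4 h settling beforehand. Luminescence, 15 sec read, taken 44 h post-infection following a 15 min RT substrate incubation.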
Pf growth 48h = inhibits P. falciparum growth in the first generation, 48 h; Potency, µM (titrated, usually from 28.7 µM), without a hit: top-dose activity change, negative = inhibition, actives largely listed as inhibitors; 5.9% of 310,000 active; P. falciparum luciferase growth in erythrocytes, 48 h; also: potency is read from the fitted curve at half-maximal effect; % is scaled to controls: 0 for no effect and ±100 for the full control effect
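Growth was read as firefly luciferase luminescence after a 48 h, 37 C, 5% CO2 exposure of compounds to reporter-bearing P. falciparum cultures (0.1% parasitemia, 2% hematocrit final) in Albumax-supplemented RPMI 1640.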
AMA1 RON2 block = AMA1-RON2 (P. falciparum) interaction inhibition; Potency, µM (series often up to 58.2 µM), for inactives: at the top dose activity change, negative = inhibition, hits mostly inhibitors; AlphaScreen AMA1-biotinylated RON2 peptide binding; AID 720542; 0.2% of 360,000 active;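 also: potency is read from the fitted curve at half-maximal effect; 0% = vehicle wells and -100% = peptide control; nearly all actives have a fitted effect of over 45% in size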
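AMA1 (3D7) with his tag at 25 nM final met compounds first, then biotinylated RON2 peptide at 25 nM; detection used donor plus acceptor beads, 10 µg/mL apiece, read by AlphaScreen after 30 min at room temperature.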
Shiga inhibitor = inhibitors of Shiga toxin in Vero cells. Vero cells, Shiga toxin protein synthesis inhibition reporter. inhibition, % at 38.7 µM. 9.2% of 290,000 active; in the data active = inhibition mostly above about 28%, no sharp cut-off; inactive = mostly below about 43%; also: 0% is about no effect
* marks the source's active call; other numbers are inactive results; i = inactive; ? = inconclusive; / = no result given. Unless noted, calls follow the shape of the dose curve; as a rule, active = well fitted curve in the direction sought with a large enough effect; inconclusive = small, poorly fitted or top-dose-only effect, or another doubt; inactive = no such curve, though single readings can be large; an effect the other way counts as inactive or inconclusive.

SMILES	Pf growth 96h	Cycloheximide cs	HCV inhibitor	Pf growth 48h	AMA1 RON2 block	Shiga inhibitor
COc1ccc(NC(=O)Nc2c(C)n(C)n(-c3ccccc3)c2=O)c(OC)c1	16.3%	1.5	-13.4%	3.4%	6.5%	-5.7
N#C/C(=C\c1ccccc1)C(=O)NNS(=O)(=O)c1ccc(Br)cc1	/	/	10.6%	/	98.6%	/
Cc1cc(C)c2nc(NCCCNC(=S)NCCCN(C)C)c(C#N)cc2c1	-45.5%	-7.0	11.2µM*	?	14.3%	-7.9
CCC1CCCCN1S(=O)(=O)c1ccc(NC(=O)c2cccs2)cc1 (configuration not stated)	-18.9%	0.7	?	2.33µM*	-0.8%	16.4
COc1cc(NCCC(=O)c2cccs2)c(OC)cc1Cl	2.4%	3.2	-22.2%	i	14.1µM*	10.1
O=C(CC(Nc1ccc(F)cc1)C(=O)OCC(=O)c1cccs1)c1ccccc1 (configuration not stated)	0.0%	16.0*	6.2%	70.1%	-29.4%	24.3
CCOC(=O)N1CCC(NC(=O)c2cc(-c3ccc(OC)cc3)nc3ccccc23)CC1	0.4%	2.0	-1.3%	?	-9.1%	13.2
Cc1ccc(CSCC(=O)N(C)CC(=O)Nc2c(Cl)cccc2Cl)cc1	?	/	0.1%	10.4µM*	-18.4%	/
COc1cccc(C(O)c2nc(-c3ccc(F)c(Cl)c3)cs2)c1 (configuration not stated)	/	/	/	/	18.6%	/
C=CCNCCCOc1ccc(C)cc1Br	18.2%	27.1*	?	55.2%	2.7%	65.0*
O=C(CSc1nnc(SCc2cccc3ccccc23)s1)c1ccc2c(c1)OCO2	?	13.7*	8.2%	4.3%	41.2%	-6.7
CNCCCCOc1ccccc1-c1ccccc1	16.2%	-4.5	12.6µM*	-14.7%	?	-20.2
COc1cc(SC)ccc1C(=O)Nc1ccc(S(=O)(=O)N2CCCC2)cc1	/	1.1	8.4%	/	0.6%	12.8
CCc1nc2oc3ccccc3c(=O)c2c(=O)n1CCOC	?	-1.1	?	/	4.7%	-0.6
Oc1ccc(/C=N/Nc2ncc(Cl)cc2Cl)cc1	?	50.3*	1.8%	11.3%	28.6%	111.3*
C#CCOCCOCCOCCNc1nc(N2CCN(C(=O)Cn3cc(CCCCN)nn3)CC2)nc(N2CCN(C(=O)[C@H](CCCCN)n3cc(CCCC)nn3)CC2)n1	?	/	1.1%	?	-9.4%	/
Cc1cc(C)nc(NC(=O)/C=C/c2ccc(Cl)cc2Cl)c1	68.0%	41.0*	?	49.5%	-4.7%	81.2*
CCOc1ccc(Br)cc1/C(C)=N\NC1=NCCN1	/	-6.1	4.47µM*	?	0.8%	-19.3
CC1CCN(C(=O)Cn2cnc3c2c(=O)n(C)c(=O)n3C)c2ccccc2S1 (configuration not stated)	2.5%	-5.9	-5.9%	2.7%	-15.5%	31.3
CCN1C[C@@H]2[C@@H]3C(=O)N(C)C(=O)[C@@H]3[C@](C)(C1=O)N2C(=O)c1ccc(C(F)(F)F)cc1	/	/	6.3%	/	6.0%	/
CSCCC(C(=O)Nc1c(C)cccc1C)N1CCN(c2ccc(F)cc2)CC1 (configuration not stated)	/	/	/	/	-23.0%	/
Cc1onc(C(=O)Nc2ccc(OC(F)(F)F)cc2)c1[N+](=O)[O-]	?	57.2*	-19.8%	5.7%	-5.2%	89.2*
O=C(NC1CCCCC1)C1c2ccccc2OCC(=O)N1Cc1ccc2c(c1)OCO2 (configuration not stated)	/	/	/	/	1.8%	/
C/C=C1\C(=O)CC2C3CCC4=CC(=O)CC[C@]4(C)C3CC[C@]12C (some centres not stated)	/	-5.4	/	/	/	-5.9
O=C(COc1ccc(NC(=O)c2cccs2)cc1)c1ccc(F)cc1	4.4%	-0.8	14.2%	?	-1.8%	4.2
SMILES	Pf growth 96h	Cycloheximide cs	HCV inhibitor	Pf growth 48h	AMA1 RON2 block	Shiga inhibitor
O=C(CCS(=O)(=O)Cc1ccc(Cl)cc1)NCCc1ccccc1	5.8%	18.8*	4.3%	47.9%	-15.1%	14.9
COc1cc(C=C2C(=O)OC(C)(C)OC2=O)ccc1OCC(=O)Nc1ccccc1	?	16.6*	23.6%	56.3%	-3.1%	95.0*
CC1CCCCN1C(=O)CSc1nnc(-c2cccs2)o1 (configuration not stated)	28.2%	48.4*	4.6%	137.2%	16.8%	67.1*
COc1ccc(S(=O)(=O)N2CCC(c3cc(-c4cccc5ccccc45)n[nH]3)CC2)cc1	?	-2.0	?	?	-2.2%	-8.0
Cc1cc(C)c2c(N)c(C(=O)Nc3ccc([N+](=O)[O-])cc3)sc2n1	41.6%	19.8*	23.9%	111.3%	0.0%	41.9*
O=C(NC(=S)NCc1cccnc1)c1cc2ccccc2o1	?	30.1*	-3.1%	13.2%	68.0%	29.7
Cc1cc(O)c2c(c1)CC1C3CCC4CC(=O)CCC4(C)C3CC(=O)C21C (configuration not stated)	/	/	?	/	-17.8%	/
N#CC1CCCc2c1[nH]c1ccc([N+](=O)[O-])cc21 (configuration not stated)	-12.9%	3.5	?	8.1%	-2.3%	-11.9
O=C1OCCN1c1c(-c2ccccc2)c(-c2cccs2)nc2c(-c3ccccc3)cccc12	?	2.1	-23.1%	?	6.4%	-5.5
